Source: PubChem BioAssay (NCI)
This is part of a sample that, as a whole, favours compounds with a hit. Of some 79,000 tested, about 15% had one in any assay. A number with no mark means an inactive call. Active and inactive are the calls of the source. Cut-off read from the data, not from the text of the source: active = growth inhibition above about 70%; inactive = the rest.

Legend:
[1] = NCI Yeast Anticancer Drug Screen. Data for the rad50 strain (AID 155);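 note: 0% = growth of vehicle-only cultures of the same strain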; details: S. cerevisiae rad50 strain growth inhibition, hits give high values
How it was run: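 A DNA repair-deficient yeast mutant serves as the test organism; compound-induced growth inhibition is calculated against vehicle-treated cells.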

[2] = NCI Yeast Anticancer Drug Screen. Data for the mec2-1 strain (AID 157); details: S. cerevisiae mec2-1 strain, hits give high values
How it was run: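 Yeast mec2-1 mutant treated with compound. Readout: growth inhibition vs vehicle controls.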

[3] = NCI Yeast Anticancer Drug Screen. Data for the sgs1 mgt1 strain (AID 161);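 note: 0% = growth of cultures given vehicle only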; details: S. cerevisiae sgs1 mgt1 strain, hits give high values
How it was run: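 Inhibition of yeast growth, normalised to vehicle-treated controls, is reported for a strain bearing genetic alterations in DNA damage repair.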

[4] = NCI Yeast Anticancer Drug Screen. Data for the cln2 rad14 strain (AID 165);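 note: 0% = growth equal to vehicle treated cultures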; details: S. cerevisiae cln2 rad14 strain, hits give high values
How it was run: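 cln2 rad14 yeast strain; compound exposure; growth inhibition read vs vehicle controls.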

[5] = NCI Yeast Anticancer Drug Screen. Data for the bub3 strain (AID 167); details: S. cerevisiae bub3 mutant strain, hits give high values
How it was run: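 Inhibition values come from growth of compound-treated mutant yeast normalised to vehicle-treated controls.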

[6] = NCI Yeast Anticancer Drug Screen. Data for the mlh1 rad18 strain (AID 175); details: S. cerevisiae mlh1 rad18 strain growth inhibition, hits give high values
How it was run: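 Yeast w/ defined DNA-repair lesions; compound exposure; growth vs vehicle controls → % inhibition.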

[7] = at 5.0 µM (retest, dose inferred, filed as 0.5)
[8] = at 50.0 µM (retest, dose inferred, filed as 5.0)

COC(=O)c1n[nH]c(C(C)C)c1N=NN(C)C
growth inhibition [1, 7]: 29% | growth inhibition [1, 8]: 95% (active) | growth inhibition ([1]; at 50.0 µM): 98.9% (active) | growth inhibition [2, 7]: -35% | growth inhibition [2, 8]: 97% (active) | growth inhibition ([2]; at 50.0 µM): 99.1% (active) | growth inhibition [3, 7]: -27% | growth inhibition [3, 8]: 96% (active) | growth inhibition ([3]; at 50.0 µM): 99% (active) | growth inhibition [4, 7]: -11% | growth inhibition [4, 8]: 98% (active) | growth inhibition ([4]; at 50.0 µM): 99% (active) | growth inhibition [5, 7]: -38% | growth inhibition [5, 8]: 96% (active) | growth inhibition ([5]; at 50.0 µM): 98.3% (active) | growth inhibition [6, 7]: -77% | growth inhibition [6, 8]: 96% (active) | growth inhibition ([6]; at 50.0 µM): 99.2% (active)

CCOC(=O)N1c2ccc3ccccc3c2C=CC1C#N (configuration not stated)
growth inhibition [1, 7]: 0% | growth inhibition [1, 8]: 6% | growth inhibition ([1]; at 50.0 µM): 96.5% (active) | growth inhibition [2, 7]: -12% | growth inhibition [2, 8]: -5% | growth inhibition ([2]; at 50.0 µM): 97.3% (active) | growth inhibition [3, 7]: -1% | growth inhibition [3, 8]: 14% | growth inhibition ([3]; at 50.0 µM): 96.6% (active) | growth inhibition [4, 7]: -11% | growth inhibition [4, 8]: 7% | growth inhibition ([4]; at 50.0 µM): 95.5% (active) | growth inhibition [5, 7]: -18% | growth inhibition [5, 8]: -20% | growth inhibition ([5]; at 50.0 µM): 86.3% (active) | growth inhibition [6, 7]: -2% | growth inhibition [6, 8]: -6% | growth inhibition ([6]; at 50.0 µM): 94.7% (active)

OC(/C=C/c1ccccc1)(c1ccccc1)c1nc2ccccc2s1 (configuration not stated)
growth inhibition [1, 7]: 35% | growth inhibition [1, 8]: 98% (active) | growth inhibition ([1]; at 50.0 µM): -8% | growth inhibition [2, 7]: 59% | growth inhibition [2, 8]: 98% (active) | growth inhibition ([2]; at 50.0 µM): 1.95% | growth inhibition [3, 7]: 5% | growth inhibition [3, 8]: 97% (active) | growth inhibition ([3]; at 50.0 µM): -11.3% | growth inhibition [4, 7]: 26% | growth inhibition [4, 8]: 93% (active) | growth inhibition ([4]; at 50.0 µM): -23.1% | growth inhibition [5, 7]: 6% | growth inhibition [5, 8]: 98% (active) | growth inhibition ([5]; at 50.0 µM): -12.8% | growth inhibition [6, 7]: 20% | growth inhibition [6, 8]: 96% (active) | growth inhibition ([6]; at 50.0 µM): -3.45%

Cc1ccc(C)c(S(=O)(=O)Nc2c([N+](=O)[O-])cc([N+](=O)[O-])c3ccccc23)c1
growth inhibition [1, 7]: 30% | growth inhibition [1, 8]: 35% | growth inhibition ([1]; at 50.0 µM): 85.7% (active) | growth inhibition [2, 7]: 30% | growth inhibition [2, 8]: 40% | growth inhibition ([2]; at 50.0 µM): 86.6% (active) | growth inhibition [3, 7]: 47% | growth inhibition [3, 8]: 29% | growth inhibition ([3]; at 50.0 µM): 87.5% (active) | growth inhibition [4, 7]: 32% | growth inhibition [4, 8]: 54% | growth inhibition ([4]; at 50.0 µM): 86% (active) | growth inhibition [5, 7]: 20% | growth inhibition [5, 8]: 30% | growth inhibition ([5]; at 50.0 µM): 79.8% (active) | growth inhibition [6, 7]: 34% | growth inhibition [6, 8]: 59% | growth inhibition ([6]; at 50.0 µM): 83.6% (active)

COc1cc[c]([Sn]([O][Sn]([Cl])([c]2ccc(OC)cc2)[c]2ccc(OC)cc2)[c]2ccc(OC)cc2)cc1
growth inhibition [1, 7]: 47% | growth inhibition [1, 8]: 95% (active) | growth inhibition ([1]; at 50.0 µM): 27.7% | growth inhibition [2, 7]: 31% | growth inhibition [2, 8]: 86% (active) | growth inhibition ([2]; at 50.0 µM): 32.9% | growth inhibition [3, 7]: 58% | growth inhibition [3, 8]: 98% (active) | growth inhibition ([3]; at 50.0 µM): 69.8% | growth inhibition [4, 7]: 28% | growth inhibition [4, 8]: 88% (active) | growth inhibition ([4]; at 50.0 µM): 53.5% | growth inhibition [5, 7]: 50% | growth inhibition [5, 8]: 96% (active) | growth inhibition ([5]; at 50.0 µM): 71.3% (active) | growth inhibition [6, 7]: 55% | growth inhibition [6, 8]: 94% (active) | growth inhibition ([6]; at 50.0 µM): 73.7% (active)

CCN(CC)CCOc1ccc(NC(=S)Nc2ccc(OCC(C)C)cc2)cc1
growth inhibition [1, 7]: 2% | growth inhibition [1, 8]: 54% | growth inhibition ([1]; at 50.0 µM): 66.1% | growth inhibition [2, 7]: 29% | growth inhibition [2, 8]: 65% | growth inhibition ([2]; at 50.0 µM): 34.1% | growth inhibition [3, 7]: 42% | growth inhibition [3, 8]: 76% (active) | growth inhibition ([3]; at 50.0 µM): 81.8% (active) | growth inhibition [4, 7]: 10% | growth inhibition [4, 8]: 53% | growth inhibition ([4]; at 50.0 µM): 83.9% (active) | growth inhibition [5, 7]: 4% | growth inhibition [5, 8]: 47% | growth inhibition ([5]; at 50.0 µM): 76% (active) | growth inhibition [6, 7]: 46% | growth inhibition [6, 8]: 74% (active) | growth inhibition ([6]; at 50.0 µM): 80.9% (active)

O=c1nc(-c2ccccc2)cc(-c2ccccc2O)[nH]1
growth inhibition [1, 7]: -11% | growth inhibition [1, 8]: 93% (active) | growth inhibition ([1]; at 50.0 µM): 44.1% | growth inhibition [2, 7]: -1% | growth inhibition [2, 8]: 25% | growth inhibition ([2]; at 50.0 µM): 16.3% | growth inhibition [3, 7]: -1% | growth inhibition [3, 8]: 40% | growth inhibition ([3]; at 50.0 µM): 30.4% | growth inhibition [4, 7]: 19% | growth inhibition [4, 8]: 61% | growth inhibition ([4]; at 50.0 µM): 33.8% | growth inhibition [5, 7]: 0% | growth inhibition [5, 8]: 87% (active) | growth inhibition ([5]; at 50.0 µM): 16.9% | growth inhibition [6, 7]: 1% | growth inhibition [6, 8]: 68% | growth inhibition ([6]; at 50.0 µM): 33.5%

OC1(c2ccccc2)c2ccccc2Sc2ccccc21
growth inhibition [1, 7]: 1% | growth inhibition [1, 8]: 99% (active) | growth inhibition ([1]; at 50.0 µM): 99% (active) | growth inhibition [2, 7]: 6% | growth inhibition [2, 8]: 99% (active) | growth inhibition ([2]; at 50.0 µM): 99.2% (active) | growth inhibition [3, 7]: 3% | growth inhibition [3, 8]: 97% (active) | growth inhibition ([3]; at 50.0 µM): 99.2% (active) | growth inhibition [4, 7]: 8% | growth inhibition [4, 8]: 99% (active) | growth inhibition ([4]; at 50.0 µM): 99% (active) | growth inhibition [5, 7]: -16% | growth inhibition [5, 8]: 98% (active) | growth inhibition ([5]; at 50.0 µM): 99.3% (active) | growth inhibition [6, 7]: 7% | growth inhibition [6, 8]: 97% (active) | growth inhibition ([6]; at 50.0 µM): 99.1% (active)

CN(C)CC/C(=N\Nc1ccc([N+](=O)[O-])cc1)c1ccccc1
growth inhibition [1, 7]: 12% | growth inhibition [1, 8]: 65% | growth inhibition ([1]; at 50.0 µM): 99.5% (active) | growth inhibition [2, 7]: 8% | growth inhibition [2, 8]: 86% (active) | growth inhibition ([2]; at 50.0 µM): 84.4% (active) | growth inhibition [3, 7]: 29% | growth inhibition [3, 8]: 96% (active) | growth inhibition ([3]; at 50.0 µM): 99.2% (active) | growth inhibition [4, 7]: 1% | growth inhibition [4, 8]: 62% | growth inhibition ([4]; at 50.0 µM): 98.8% (active) | growth inhibition [5, 7]: 8% | growth inhibition [5, 8]: 98% (active) | growth inhibition ([5]; at 50.0 µM): 99.7% (active) | growth inhibition [6, 7]: 19% | growth inhibition [6, 8]: 97% (active) | growth inhibition ([6]; at 50.0 µM): 98.5% (active)
